These results are taken from publication PMC9838217, “Structure of SALL4 zinc finger domain reveals link between AT-rich DNA binding and Okihiro syndrome”.

Holding throughout (experiment): HT-SELEX; high values mean tight binding
Holding throughout (conditions): protein: recombinant; vector His6-GST; dsDNA, one strand shown

One experiment addresses T1, SALL4 ZFC4 WT (HT-SELEX) (Mus musculus, UniProt Q8BX22 870-940).
T1 sequence: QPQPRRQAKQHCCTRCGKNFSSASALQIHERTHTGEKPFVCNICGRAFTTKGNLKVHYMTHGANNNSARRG
An outline of the steps: (§1)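 Purified recombinant mouse SALL4 zinc finger cluster 4 (residues 870–940, 1 µg) was incubated with library DNA (1.5 µg first cycle, 200 ng later) in 100 µl of 10 mM Tris–HCl pH 7.5, 50 mM NaCl, poly(dI-dC) and DTT for 10 min at room temperature, with Ni2+ bead capture and reselection for up to 6 cycles in triplicate. MiSeq reads were scanned for 6-mers. Binding signal is each canonical k-mer's read fraction as fold change relative to the initial random library.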

Experiment [1] has as its target T2, SALL4 ZFC4 R900W (HT-SELEX) (Mus musculus, UniProt Q8BX22 870-940, R900W).
T2 sequence: T1 sequence with R31W
An outline of the steps: as §1

The target of experiment [2] is T3, SALL4 ZFC4 G921D (HT-SELEX) (Mus musculus, UniProt Q8BX22 870-940, G921D).
T3 sequence: T1 sequence with G52D
An outline of the steps:
as §1

Positions count from the first letter of the chain named.

Turning to TCTTAA, the binding signal with SALL4 ZFC4 WT (HT-SELEX) came to 2.07 ± 0.0682 fold-change vs cycle 0; in experiment [1], 2.14 ± 0.15 fold-change vs cycle 0; in experiment [2] it was 1.86 ± 0.222 fold-change vs cycle 0.

In the case of CGAACA, the binding signal is 0.588 ± 0.0204 fold-change vs cycle 0 in the experiment with SALL4 ZFC4 WT (HT-SELEX), 0.694 ± 0.0214 fold-change vs cycle 0 in experiment [1] and 0.787 ± 0.0244 fold-change vs cycle 0 in experiment [2].

AAGACT: the binding signal in the experiment with SALL4 ZFC4 WT (HT-SELEX) is 1.29 ± 0.0445 fold-change vs cycle 0; in experiment [1], 1.49 ± 0.0431 fold-change vs cycle 0; in experiment [2], 1.4 ± 0.0897 fold-change vs cycle 0.

With CGTAGA, the figures for the binding signal (with SALL4 ZFC4 WT (HT-SELEX); in experiment [1]; in experiment [2]) were 0.623 ± 0.00876 fold-change vs cycle 0, 0.7054 ± 0.00296 fold-change vs cycle 0 and 0.786 ± 0.024 fold-change vs cycle 0, respectively.

Turning to CGTACA, the binding signal with SALL4 ZFC4 WT (HT-SELEX) turned out to be 0.639 ± 0.0345 fold-change vs cycle 0; in experiment [1], 0.729 ± 0.0226 fold-change vs cycle 0; in experiment [2], 0.802 ± 0.0376 fold-change vs cycle 0.

As for AGCATC, the binding signal with SALL4 ZFC4 WT (HT-SELEX) worked out at 0.703 ± 0.0384 fold-change vs cycle 0; in experiment [1], 0.804 ± 0.0378 fold-change vs cycle 0; in experiment [2], 0.887 ± 0.0448 fold-change vs cycle 0.

With ATGTTC, the binding signal was determined as 1.28 ± 0.0355 fold-change vs cycle 0 with SALL4 ZFC4 WT (HT-SELEX), 1.37 ± 0.0462 fold-change vs cycle 0 in experiment [1] and 1.36 ± 0.0792 fold-change vs cycle 0 in experiment [2].

With ATCTTC, the binding signal with SALL4 ZFC4 WT (HT-SELEX) worked out at 1.42 ± 0.0263 fold-change vs cycle 0; in experiment [1], 1.58 ± 0.0645 fold-change vs cycle 0; in experiment [2], 1.46 ± 0.104 fold-change vs cycle 0.

As for CTTCCA, the binding signal with SALL4 ZFC4 WT (HT-SELEX) came out at 0.834 ± 0.0174 fold-change vs cycle 0; in experiment [1], 0.975 ± 0.0211 fold-change vs cycle 0; in experiment [2], 1.02 ± 0.0304 fold-change vs cycle 0.

On to ACGACC, for which the binding signal in the experiment with SALL4 ZFC4 WT (HT-SELEX) was 0.308 ± 0.026 fold-change vs cycle 0; in experiment [1], 0.378 ± 0.0333 fold-change vs cycle 0; in experiment [2], 0.508 ± 0.0872 fold-change vs cycle 0.

With CTCTCC, the binding signal is 0.497 ± 0.0273 fold-change vs cycle 0 with SALL4 ZFC4 WT (HT-SELEX), 0.603 ± 0.0441 fold-change vs cycle 0 in experiment [1] and 0.672 ± 0.0341 fold-change vs cycle 0 in experiment [2].

As to GGAAAC, the binding signal stood at 0.775 ± 0.0365 fold-change vs cycle 0 with SALL4 ZFC4 WT (HT-SELEX), 0.874 ± 0.0459 fold-change vs cycle 0 in experiment [1] and 0.9097 ± 0.00842 fold-change vs cycle 0 in experiment [2].

Regarding CTATGA, the binding signal with SALL4 ZFC4 WT (HT-SELEX) came out at 1.49 ± 0.114 fold-change vs cycle 0; in experiment [1], 1.43 ± 0.0544 fold-change vs cycle 0; in experiment [2], 1.42 ± 0.104 fold-change vs cycle 0.

As for AGTAGC, the binding signal with SALL4 ZFC4 WT (HT-SELEX) amounted to 0.643 ± 0.0074 fold-change vs cycle 0; in experiment [1] it was 0.756 ± 0.0367 fold-change vs cycle 0; in experiment [2], 0.856 ± 0.0498 fold-change vs cycle 0.

CCTCCA: the binding signal in the experiment with SALL4 ZFC4 WT (HT-SELEX) was 0.517 ± 0.0262 fold-change vs cycle 0; in experiment [1] it was 0.603 ± 0.0398 fold-change vs cycle 0; in experiment [2] it was 0.687 ± 0.0633 fold-change vs cycle 0.

Consider GCTTCA, for which the binding signal in the experiment with SALL4 ZFC4 WT (HT-SELEX) came to 0.635 ± 0.0338 fold-change vs cycle 0; in experiment [1], 0.769 ± 0.0139 fold-change vs cycle 0; in experiment [2], 0.8419 ± 0.0056 fold-change vs cycle 0.

On to CTAACC, for which the binding signal in the experiment with SALL4 ZFC4 WT (HT-SELEX) amounted to 0.863 ± 0.0299 fold-change vs cycle 0; in experiment [1] it was 0.983 ± 0.0562 fold-change vs cycle 0; in experiment [2] it was 1.01 ± 0.0396 fold-change vs cycle 0.

In the case of TAGATA, the binding signal came to 2.23 ± 0.154 fold-change vs cycle 0 with SALL4 ZFC4 WT (HT-SELEX), 2.04 ± 0.12 fold-change vs cycle 0 in experiment [1] and 1.84 ± 0.212 fold-change vs cycle 0 in experiment [2].

As for TACTCA, the binding signal was determined as 1.43 ± 0.0381 fold-change vs cycle 0 with SALL4 ZFC4 WT (HT-SELEX), 1.5 ± 0.0664 fold-change vs cycle 0 in experiment [1] and 1.42 ± 0.0998 fold-change vs cycle 0 in experiment [2].

On to ACGCTA, for which the binding signal in the experiment with SALL4 ZFC4 WT (HT-SELEX) stood at 0.566 ± 0.0296 fold-change vs cycle 0; in experiment [1] it was 0.638 ± 0.0194 fold-change vs cycle 0; in experiment [2], 0.754 ± 0.0468 fold-change vs cycle 0.

For AAGCGA, the binding signal is 0.546 ± 0.0399 fold-change vs cycle 0 with SALL4 ZFC4 WT (HT-SELEX), 0.616 ± 0.0449 fold-change vs cycle 0 in experiment [1] and 0.734 ± 0.0783 fold-change vs cycle 0 in experiment [2].

Regarding CACCAA, the binding signal is 0.692 ± 0.0333 fold-change vs cycle 0 in the experiment with SALL4 ZFC4 WT (HT-SELEX), 0.776 ± 0.0234 fold-change vs cycle 0 in experiment [1] and 0.859 ± 0.0335 fold-change vs cycle 0 in experiment [2].

For the sequence ATCGAT, the binding signal with SALL4 ZFC4 WT (HT-SELEX) came out at 1.23 ± 0.075 fold-change vs cycle 0; in experiment [1], 1.21 ± 0.0415 fold-change vs cycle 0; in experiment [2] it was 1.3 ± 0.0771 fold-change vs cycle 0.

With GAGAAA, the figures for the binding signal (in the experiment with SALL4 ZFC4 WT (HT-SELEX); in experiment [1]; in experiment [2]) were 1.28 ± 0.0744 fold-change vs cycle 0, 1.39 ± 0.0816 fold-change vs cycle 0 and 1.29 ± 0.0905 fold-change vs cycle 0, respectively.

Take GTGTCA: the values for the binding signal (with SALL4 ZFC4 WT (HT-SELEX); in experiment [1]; in experiment [2]) were 0.688 ± 0.0282 fold-change vs cycle 0, 0.805 ± 0.0104 fold-change vs cycle 0 and 0.881 ± 0.0197 fold-change vs cycle 0, respectively.

Consider AAATTA, for which the binding signal with SALL4 ZFC4 WT (HT-SELEX) stood at 3.81 ± 0.372 fold-change vs cycle 0; in experiment [1], 2.45 ± 0.183 fold-change vs cycle 0; in experiment [2], 2.13 ± 0.261 fold-change vs cycle 0.

Turning to GTGGGA, the results for the binding signal (in the experiment with SALL4 ZFC4 WT (HT-SELEX); in experiment [1]; in experiment [2]) were 0.413 ± 0.0385 fold-change vs cycle 0, 0.478 ± 0.0252 fold-change vs cycle 0 and 0.567 ± 0.0443 fold-change vs cycle 0, respectively.

Regarding TGATCA, the results for the binding signal (with SALL4 ZFC4 WT (HT-SELEX); in experiment [1]; in experiment [2]) were 1.35 ± 0.0953 fold-change vs cycle 0, 1.5 ± 0.0834 fold-change vs cycle 0 and 1.47 ± 0.128 fold-change vs cycle 0, respectively.

Take GGTTAA: the binding signal with SALL4 ZFC4 WT (HT-SELEX) was determined as 1.23 ± 0.0345 fold-change vs cycle 0; in experiment [1] it was 1.4 ± 0.0959 fold-change vs cycle 0; in experiment [2], 1.3 ± 0.0896 fold-change vs cycle 0.

For the sequence AGTAAT, the binding signal stood at 2.39 ± 0.144 fold-change vs cycle 0 with SALL4 ZFC4 WT (HT-SELEX), 2.3 ± 0.183 fold-change vs cycle 0 in experiment [1] and 1.99 ± 0.219 fold-change vs cycle 0 in experiment [2].
